Experimental findings from PubChem BioAssay (EPA / NIEHS) are described below.

The source made the active and inactive calls. Rule for the calls: active = hit-call score of the fitted dose curve at least 0.9, where 1 is the maximum; inactive = score below 0.9.

This assay in a line: CEETOX_H295R_CORTIC: CeeTox H295R High-throughput Steroidogenesis Assay for Corticosterone (CORTIC) (AID 2283437).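 Note: corticosterone secreted into medium quantified by mass spectrometry.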 To be noted: actives raise or lower the signal. How it is done:
CEETOX_H295R is a cell-based, multiplexed-readout assay that uses H295R, a human adrenal gland cell line, with measurements taken at 48 hours after chemical dosing in a 96-well plate.CEETOX_H295R_CORTIC is one of 23 assay component(s) measured or calculated from the CEETOX_H295R assay. It is designed to make measurements of hormone induction, a form of inducible reporter, as detected with absorbance signals by HPLC-MS-MS technology.Data from the assay component CEETOX_H295R_CORTIC was analyzed into 1 assay endpoint. This assay endpoint, CEETOX_H295R_CORTIC, was analyzed with bidirectional fitting relative to DMSO as the negative control and baseline of activity. Using a type of inducible reporter, gain or loss-of-signal activity using HPLC-MS-MS was used to understand synthesis of Corticosterone in H295R cell line at 48hr of chemical exposure. To generalize the intended target to other relatable targets, this assay endpoint is annotated to the steroid hormone intended target family, where the subfamily is glucocorticoids.
Cell culture and media preparation procedures were conducted in accordance with OECD Test No. 456 guidelines, with minor modifications. H295R cells (ATCC CRL-2128) were expanded for 5 passages and frozen in batches in liquid nitrogen. Prior to the steroidogenesis assay, H295R cells were thawed and passed at least 4 times. The maximum passage was 10. Cells were maintained in a 1:1 mixture of DMEM/F12 supplemented with 5ml/L ITS+ Premix (BD Bioscience) and 12.5 ml/L Nu-Serum (BD Bioscience). After seeding cells into 96-well plates at 50-60% confluency, cells were allowed to adhere overnight. Prior to chemical testing, culture medium was replaced with 175 uL medium containing 10 uM forskolin to stimulate steroidogenesis for 48 hours. Following prestimulation, forskolin medium was replaced with medium containing test chemical solubilized in DMSO (ensuring a final concentration of 0.1% DMSO). Test chemicals were incubated for 48 hours, then the medium was removed and split into 2 vials containing approximately 75uL each, and stored at -80 C prior to hormone analysis. For steroid quantification, media samples were shipped to OpAns, LLC (Durham, NC) on dry ice, and samples were thawed to room temperature prior to liquid-liquid extraction. Steroid hormones were extracted from media samples using methyl tertbutyl ether (MTBE). An extra derivatization with dansyl chloride was included for estrogen (estrone and estradiol) detection only. Steroid hormones were separated by HPLC, eluted using a reverse phase C18 gradient with electrospray positive ionization, followed by quantification by tandem mass spectrometry (MS/MS). Data were acquired on a MassHunter Workstation Acquisition version B03.01 (Agilent Technologies, Inc.) and processed using MassHunter Quantitative Analysis for QQQ. Accuracy was determined for each hormone analyte from 3 standards to determine upper and lower limits of quantification (ULOQ and LLOQ, respectively) using a 7-point standard curve. Precision and accuracy of the extraction and quantification methods were calculated as the percent relative standard deviation (%RSD) of the spiked standards and percent spiked standard recovered, respectively. […] Test medium was removed following chemical exposure, and cell viability was evaluated in the same wells by MTT. MTT procedures were as follows: after removal of test medium, 500 uL of 0.5 mg/ml of 3-[4,5-dimethylthiazol-2-y]2,5-diphenyltetrazoliumbromide solution was added to the cells. Following a 4-hour incubation at 37 C and 5% CO2 to allow formazan-crystal formation, the MTT solution was removed and blue formazan salt crystals were solubilized using 500uL anhydrous isopropanol with shaking for 20 minutes. Absorbance was read at 570 and 650nm using a Packard Fusion microplate reader. Background correction of absorbance units was used to determine percent change relative to controls. […]
With `CN(C)c1ccc2nc3ccc(=[N+](C)C)cc-3sc2c1`, the call was inactive. In the case of `CCOC(=O)C1=NN(c2ccc(Cl)cc2Cl)C(C)(C(=O)OCC)C1` (stereo unspecified), the result was inactive. For the molecule `C=CC(=O)OCCCCCCOC(=O)C=C`, the outcome was inactive. Same read-out and setting: in the case of `O=C(OCc1ccccc1)c1ccc(O)cc1` it was “inactive”; in that of `O=C(O)c1cc(O)c2ccccc2c1O`, “inactive”. As usually defined, the AC50 is the concentration at which the activity in the assay is half-maximal. For `C=C[C@@]1(C)CC(=O)[C@]2(O)[C@@]3(C)[C@@H](O)CCC(C)(C)[C@@H]3[C@H](O)[C@H](OC(C)=O)[C@@]2(C)O1`, the AC50 is 0.609 µM (active). `CC(C)(C)NC(=O)[C@H]1CC[C@H]2[C@@H]3CC[C@H]4NC(=O)C=C[C@]4(C)[C@H]3CC[C@]12C`: the call was inactive. Still for that read-out and setting: as for `COc1ccc(-c2coc3cc(O)cc(O)c3c2=O)cc1`, the entry is “inactive”. Still for that read-out and setting: as for `CC(C)(c1ccccc1)c1ccc(Nc2ccc(C(C)(C)c3ccccc3)cc2)cc1`, the entry is “inactive”; as for `CCN1CN(CC)CN(CC)C1`, “inactive”. As to `COc1ccc(C(=O)c2ccccc2)c(O)c1`, the concentration at half-maximal activity (AC50) was 11.1 µM (active).
